Measured values taken from PubChem BioAssay.
Activity calls are given as the source filed them.

Experiments:
[1] = E. coli DRC41 culture turbidity changes, primary screen, E. coli filamentation inducer project, strain DRC41, OD650, 48 h (AID 1152);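 also: E. coli MC1000 strain DRC41 lacking acrAB efflux pump and sulA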; conditions: E. coli DRC41 (acrAB sulA), higher = more signal, called active from +8 up or from −8 down
[2] = small-molecule binders of probe aLefty1, primary screen, biochemical, small-molecule microarray, 635/667 nm fluorescence (AID 1153); conditions: higher = more signal;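 also: score merges spot fluorescence with signal-to-noise ratio from the scanned slide images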
[3] = PSAC antagonists in infected red cells, primary screen, cell-based, P. falciparum Indochina, OD700, 1 h (AID 1154); conditions: P. falciparum Indochina infected RBC osmotic lysis, higher = more signal, called active from +8 up or from −8 down
[4] = PSAC antagonists in infected red cells, primary screen, cell-based, P. falciparum Indochina, OD700, 2 h (AID 1155);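 also: lysis reports solute entry through the parasite surface anion channel PSAC; channel blockers reduce lysis of infected cells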; conditions: P. falciparum Indochina infected erythrocytes, osmotic lysis OD700; higher = more signal, called active from +8 up or from −8 down
[5] = osmotic lysis modulators in infected erythrocytes, primary screen, PSAC antagonist project, cell-based, P. falciparum Indochina, OD700, 3 h (AID 1156); conditions: higher = more signal, called active from +8 up or from −8 down
[6] = PSAC antagonists in infected red cells, primary screen, cell-based, P. falciparum Indochina, OD700, 18 h (AID 1157); conditions: P. falciparum Indochina infected erythrocytes, osmotic lysis OD700, 18 h; higher = more signal, called active from +8 up or from −8 down
[7] = modulators of S6 phosphorylation in cells, primary screen, cell-based, A549, cytoblot, luminescence, serum-stimulated (AID 1158); conditions: A549 phospho-S6 cytoblot, 5 h, higher = more signal;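 also: serum-stimulated A549 lung adenocarcinoma cells; signal is phosphorylated S6 detected by cytoblot immunostaining with HRP secondary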
[8] = biological target: NADPH oxidase 2 (Homo sapiens) (UniProt P04839); assay: NOX2-dependent H2O2 signal modulators, primary screen, NOX inhibitor project, cell-based, HEK293-NOX2, PMA-stimulated, Amplex Red fluorescence (AID 1159); conditions: 45 min, higher = more signal, called active from +8 up or from −8 down; also: test concentration not given here
Sequence of NADPH oxidase 2 (Homo sapiens) (P04839 whole entry, looked up): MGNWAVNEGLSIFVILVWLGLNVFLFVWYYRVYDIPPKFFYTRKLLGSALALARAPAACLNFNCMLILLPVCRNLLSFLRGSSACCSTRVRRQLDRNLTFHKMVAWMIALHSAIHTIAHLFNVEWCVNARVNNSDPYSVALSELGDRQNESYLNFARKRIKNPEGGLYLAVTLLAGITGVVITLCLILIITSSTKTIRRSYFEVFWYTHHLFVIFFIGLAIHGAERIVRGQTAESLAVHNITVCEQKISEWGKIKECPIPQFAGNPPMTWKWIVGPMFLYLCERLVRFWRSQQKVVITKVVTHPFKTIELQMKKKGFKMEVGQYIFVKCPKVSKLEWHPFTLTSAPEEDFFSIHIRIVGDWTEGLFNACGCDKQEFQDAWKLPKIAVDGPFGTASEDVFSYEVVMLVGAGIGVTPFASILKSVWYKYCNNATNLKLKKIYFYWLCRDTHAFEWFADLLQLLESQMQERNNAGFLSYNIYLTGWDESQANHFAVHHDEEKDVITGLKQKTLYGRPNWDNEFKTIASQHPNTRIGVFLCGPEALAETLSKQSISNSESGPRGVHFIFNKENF

[9] = biological target: NADPH oxidase 4 (Homo sapiens) (UniProt Q9NPH5); assay: NOX4-dependent H2O2 signal modulators, primary screen, NOX inhibitor project, cell-based, HEK293-NOX4, tetracycline-induced, Amplex Red fluorescence (AID 1160); conditions: 45 min, higher = more signal, called active from +8 up or from −8 down
Sequence of NADPH oxidase 4 (Homo sapiens) (Q9NPH5 whole entry, looked up): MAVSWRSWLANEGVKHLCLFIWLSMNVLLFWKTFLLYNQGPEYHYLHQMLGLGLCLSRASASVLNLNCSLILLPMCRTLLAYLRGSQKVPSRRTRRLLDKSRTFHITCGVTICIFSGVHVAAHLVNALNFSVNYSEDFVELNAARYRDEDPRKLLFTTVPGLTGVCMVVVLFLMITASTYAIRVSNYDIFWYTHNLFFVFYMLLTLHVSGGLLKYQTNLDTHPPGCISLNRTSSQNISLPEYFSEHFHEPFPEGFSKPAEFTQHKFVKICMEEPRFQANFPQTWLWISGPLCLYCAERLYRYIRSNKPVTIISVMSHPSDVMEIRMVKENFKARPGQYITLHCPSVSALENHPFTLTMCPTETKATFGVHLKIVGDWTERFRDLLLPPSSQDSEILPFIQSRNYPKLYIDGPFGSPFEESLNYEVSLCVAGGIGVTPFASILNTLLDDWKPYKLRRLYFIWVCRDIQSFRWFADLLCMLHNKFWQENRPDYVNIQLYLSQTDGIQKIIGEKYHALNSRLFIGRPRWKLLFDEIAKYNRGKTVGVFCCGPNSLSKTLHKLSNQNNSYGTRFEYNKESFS

[10] = biological target: NADPH oxidase 5 (Homo sapiens) (UniProt Q96PH1); assay: NOX5-dependent H2O2 signal modulators, primary screen, NOX inhibitor project, cell-based, HEK293-NOX5, Amplex Red fluorescence (AID 1161); conditions: HEK293-NOX5, ionomycin, 45 min, higher = more signal
Sequence of NADPH oxidase 5 (Homo sapiens) (Q96PH1 whole entry, looked up): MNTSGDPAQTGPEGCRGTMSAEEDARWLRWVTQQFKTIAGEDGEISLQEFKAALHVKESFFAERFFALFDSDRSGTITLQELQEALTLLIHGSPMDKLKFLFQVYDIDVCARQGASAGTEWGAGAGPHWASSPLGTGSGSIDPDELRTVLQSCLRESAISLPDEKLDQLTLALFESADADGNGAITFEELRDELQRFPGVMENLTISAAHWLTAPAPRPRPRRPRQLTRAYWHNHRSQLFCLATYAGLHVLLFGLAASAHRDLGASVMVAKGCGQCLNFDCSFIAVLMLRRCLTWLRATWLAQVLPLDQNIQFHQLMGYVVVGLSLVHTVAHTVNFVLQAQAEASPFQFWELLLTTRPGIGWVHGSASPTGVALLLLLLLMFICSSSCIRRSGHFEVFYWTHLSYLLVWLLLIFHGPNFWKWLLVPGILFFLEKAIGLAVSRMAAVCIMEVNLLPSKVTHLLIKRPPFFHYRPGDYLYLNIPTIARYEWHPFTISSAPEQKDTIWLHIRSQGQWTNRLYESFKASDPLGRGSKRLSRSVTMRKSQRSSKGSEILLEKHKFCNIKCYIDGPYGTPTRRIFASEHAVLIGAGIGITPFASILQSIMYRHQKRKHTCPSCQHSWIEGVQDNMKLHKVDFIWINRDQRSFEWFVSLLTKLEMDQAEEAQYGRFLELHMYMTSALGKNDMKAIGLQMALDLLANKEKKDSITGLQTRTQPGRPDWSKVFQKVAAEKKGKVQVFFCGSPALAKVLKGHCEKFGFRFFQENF

| SMILES | z-score [1] | composite z-score [2] | z-score [3] | z-score [4] | z-score [5] | z-score [6] | z-score [7] | z-score [8] | z-score [9] | z-score [10] |
| --- | --- | --- | --- | --- | --- | --- | --- | --- | --- | --- |
| COCCOC(=O)N1C(=O)[C@@]2(c3cc(C#CCC(C(=O)OC)C(=O)OC)ccc31)[C@H](C(=O)N1CCc3cc(OC)c(OC)cc3C1)[C@H]1C(=O)O[C@H](c3ccccc3)[C@H](c3ccccc3)N1[C@@H]2c1ccc(OCCO)cc1 | -0.763 (inactive) | 0.54 | 9.36 (active) | 2.73 (inactive) | 0.57 (inactive) | 1.67 (inactive) | -0.37 | 1.98 (inactive) | 1.19 (inactive) | 1.42 |
| CCOc1cc(C(O)C2C=CC3C(=O)N(C)C(=O)C3N2Nc2ccccc2)ccc1O (stereo not given) | -0.353 (inactive) | 0.0313 | 0.453 (inactive) | 1.45 (inactive) | 0.42 (inactive) | 1.42 (inactive) | -1.01 | -1.4 (inactive) | -1.94 (inactive) | -1.78 |
| C=CCC(OC(C)=O)[C@@H]1[C@@H](N(Cc2cccc3ccccc23)C(=O)c2cccc3ccccc23)c2cc(OCCCO)ccc2N1C(=O)c1ccc(-c2ccccc2)cc1 (stereo not given in full) | -0.929 (inactive) | -0.106 | -0.17 (inactive) | 0.526 (inactive) | 0.0426 (inactive) | 0.361 (inactive) | 0.684 | -0.677 (inactive) | 0.104 (inactive) | -2.47 |
| C=CC[C@]1(C(=O)NCCN2CCOCC2)N=C(c2ccc(OCCCO)cc2)O[C@H]1c1ccccc1CN=[N+]=[N-] | 1.33 (inactive) | -0.264 | 18.6 (active) | 1.83 (inactive) | 2.57 (inactive) | 0.79 (inactive) | 0.202 | 2.07 (inactive) | 1.16 (inactive) | -0.426 |
| CN1C(=O)C2C=CC(C(O)C#Cc3ccccc3)N(Nc3ccccc3)C2C1=O (stereo not given) | -0.877 (inactive) | 0.545 | 1.07 (inactive) | 0.783 (inactive) | 0.0989 (inactive) | 1.12 (inactive) | -1.19 | -1.22 (inactive) | -4.71 (inactive) | -1.8 |
| COC1OC[C@]2(C)[C@H]3C4=C(CN2C(=O)OC(C)(C)C)[C@H](C)C(CO)C(CO)C4CC[C@@H]13 (stereo not given in full) | -0.787 (inactive) | 1.13 | 0.884 (inactive) | -0.0719 (inactive) | 0.394 (inactive) | 0.494 (inactive) | 0.15 | -1.39 (inactive) | -0.651 (inactive) | -2.12 |
| COCCCNC(=O)[C@@]1(Cc2ccccc2N=[N+]=[N-])COC(c2ccc(OCCCO)cc2)=N1 | 1.21 (inactive) | 0.35 | 27.4 (active) | 16.4 (active) | 2.03 (inactive) | 2.36 (inactive) | -0.44 | -1.62 (inactive) | 0.528 (inactive) | -0.146 |
| CCOC(=O)C[C@H]1[C@H](OC(=O)c2cc3ccccc3oc2=O)[C@@H](NC(=O)Cc2ccc(OC)cc2)c2cc(OCCCO)ccc2N1C(=O)c1ccc2ccccc2n1 | 0.96 (inactive) | -0.0046 | 9.52 (active) | 0.85 (inactive) | 0.785 (inactive) | 0.305 (inactive) | 0.336 | 1.71 (inactive) | 1.34 (inactive) | 1.53 |
| COc1ccc([Si](C)(C)[C@@H]2[C@@H](CC(=O)N3Cc4ccccc4C[C@H]3CO)O[C@]3(C(=O)N(C)c4ccccc43)[C@H]2C)cc1 | -0.883 (inactive) | 0.503 | 11.8 (active) | 2.87 (inactive) | 0.368 (inactive) | 1.21 (inactive) | 0.884 | -0.11 (inactive) | 0.00429 (inactive) | -1.7 |
| COc1ccc(C(O)C2C=CC3C(=O)N(c4ccccc4)C(=O)C3N2Nc2ccc([N+](=O)[O-])cc2)cc1 (stereo not given) | -1.35 (inactive) | 0.987 | 14.3 (active) | 2.49 (inactive) | 0.547 (inactive) | 1.24 (inactive) | -0.727 | -0.897 (inactive) | -2.79 (inactive) | -2.72 |
| O=C1O[C@@H](c2ccccc2)[C@@H](c2ccccc2)N2[C@@H](c3ccc(O)cc3)[C@]3(C(=O)Nc4ccc(C#CC5=CCCCC5)cc43)[C@@H](C(=O)NC[C@H](O)c3ccccc3)[C@H]12 | 1.22 (inactive) | 0.15 | 0.622 (inactive) | 0.347 (inactive) | -0.853 (inactive) | 0.933 (inactive) | 0.0825 | 1.22 (inactive) | 0.53 (inactive) | 0.909 |
| CC(C)(C)OC(=O)CC[C@]1(C(=O)NCC(O)CO)N=C(c2ccc(OCCCO)cc2)O[C@H]1c1ccccc1 (stereo not given in full) | 1.79 (inactive) | 0.125 | 19.9 (active) | 1.43 (inactive) | 2.61 (inactive) | -1.32 (inactive) | 2.01 | 0.246 (inactive) | 0.678 (inactive) | 0.199 |
| O=C1NC(=O)C2C1C=CC(C(O)c1cccc3ccccc13)N2Nc1ccc(Cl)cc1Cl (stereo not given) | -1.85 (inactive) | 0.505 | 1.98 (inactive) | 0.994 (inactive) | -2.46 (inactive) | 1.42 (inactive) | -1.11 | -1.37 (inactive) | -6.34 (inactive) | -3.5 |
| Cc1ccc(S[C@]2(C(=O)NCC(F)(F)F)CC(=O)N(Cc3ccccc3)[C@@H]2c2ccc(CO)cc2I)cc1 | -0.764 (inactive) | 0.0355 | 4.23 (inactive) | 0.283 (inactive) | 0.173 (inactive) | 0.279 (inactive) | -0.404 | 1.22 (inactive) | -1.33 (inactive) | 0.776 |
| O=C(CS)NCCCCCCNC(=O)[C@H]1C[C@H]2C(=O)N[C@@H](Cc3ccccc3)C(=O)N2[C@H]1c1ccc(O)cc1 | -0.558 (inactive) | -0.54 | 8.58 (active) | 1.21 (inactive) | -0.177 (inactive) | 0.767 (inactive) | -0.0427 | 0.593 (inactive) | -0.0574 (inactive) | 1.08 |
| CC(C)C(=C=CC[C@H](O)c1ccc(OCCO)cc1)C[C@H](O)c1ccccn1 | 0.839 (inactive) | -0.191 | 11.3 (active) | 2.04 (inactive) | 1.11 (inactive) | 0.945 (inactive) | 0.439 | 1.66 (inactive) | 0.926 (inactive) | -1.03 |
| CCCCC(=C=CC[C@@H](O)c1ccccc1OCCO)C[C@@H](O)COCc1ccccc1 | 1.47 (inactive) | 0.117 | 17.5 (active) | 1.74 (inactive) | -0.255 (inactive) | -0.385 (inactive) | 1.51 | -0.123 (inactive) | -0.101 (inactive) | -2.04 |
| CO[C@H]1O[C@H](CO)[C@@H](OC(=O)Nc2ccccc2-c2ccccc2)[C@H](OC(=O)Nc2ccc3c(c2)OCO3)[C@H]1OC(=O)Nc1ccc2c(c1)OCO2 | 1.27 (inactive) | 0.809 | 6.03 (inactive) | 1.08 (inactive) | 0.52 (inactive) | 0.666 (inactive) | -0.0053 | -2.21 (inactive) | -1.18 (inactive) | -2.42 |
